Only some compounds are listed: those with a hit (about 5.3% of all), similar ones and a draw of the others.
Tau fluor cs = Counterscreen qHTS for Inhibitors of Tau Fibril Formation, Fluorescence Polarization; tau K18 P301L Alexa594 fluorescence, heparin fibrillization; Potency, µM (titrated, usually from 57.7 µM), for the others: at the top dose activity change, negative = decrease; 0.93% of 280,000 active; AID 1463, 2008; also: potency is read from the fitted curve at half-maximal effect; nearly all actives have a fitted effect of over 55% in size
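Human K18 P301L tau (15 uM unlabeled plus 0.24 uM Alexa 594-labeled, final) in 100 mM sodium acetate pH 7 was mixed with compound and 20 uM heparin and incubated 6 hr at 37 C.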
FBPA coupling cs = qHTS Assay for Inhibitors of Fructose-1,6-bisphosphate Aldolase from Giardia Lamblia: Coupling assay counterscreen | coupling enzyme system counterscreen, AmpLite Red fluorescence | activity change, negative = inhibition, % at 58.2 µM, hits read low | 0.67% of 290,000 active | AID 2472, 2010; in the data active = activity change below about -30%
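First, compound is pin-transferred into glyceraldehyde-3-phosphate coupling-enzyme reagent at 57.5 uM final and held 10 min at RT. Next, substrate, coupling system and AmpLite Red are added. After 20 min RT, fluorescence (525/598 nm) is read.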
Tau fibril ThT = qHTS for Inhibitors of Tau Fibril Formation, Thioflavin T Binding; Microtubule-associated protein tau (Homo sapiens), P10636; recombinant tau K18 P301L (four-repeat tau fragment), heparin-induced fibrillization, ThT fluorescence; Potency, µM (top dose mostly 57.4 µM), for inactives: at the top dose activity, negative = inhibition, actives largely listed as inhibitors; 2.1% of 270,000 active; AID 1460, 2008; also: potency is read from the fitted curve at half-maximal effect; nearly all actives have a fitted effect of over 55% in size
Target sequence (P10636 561-689 P618L limits assumed): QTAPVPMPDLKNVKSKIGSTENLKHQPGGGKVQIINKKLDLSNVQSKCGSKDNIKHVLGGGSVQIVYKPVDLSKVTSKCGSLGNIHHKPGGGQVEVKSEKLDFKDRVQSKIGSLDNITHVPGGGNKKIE
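In this qHTS, human K18 P301L tau is incubated with compound and heparin for 6 hr at 37 C, and Thioflavin T fluorescence then reports fibril load.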
Sfp inh = qHTS Assay for Inhibitors of Bacillus subtilis Sfp phosphopantetheinyl transferase (PPTase); 4'-phosphopantetheinyl transferase ffp (Bacillus subtilis), Q9F4F7; Biochemical Sfp PPTase activity, qHTS; Potency, µM, for the others: largest response in the series, negative = inhibition, most hits filed as inhibitors; 3.5% of 310,000 active;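 also: the enzyme is Sfp with the accession as filed and its product quenches rhodamine fluorescence; potency is read from the fitted curve at half-maximal effect; 0% = enzyme reaction without inhibitor and -100% = no enzyme wells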
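Compounds were incubated with enzyme (final 15 nM) for 15 min at room temperature before substrate addition started the reaction. Fluorescence at 525 nm excitation, 598 nm emission was recorded immediately and after 30 minutes.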
JMJD2E inh = qHTS Assay for Inhibitors of Human Jumonji Domain Containing 2E (JMJD2E). Lysine-specific demethylase 4E (Homo sapiens), B2RXH2. JMJD2E catalytic domain, FDH-coupled NADH fluorescence (FDH is formaldehyde dehydrogenase). Potency, µM (series often up to 57.1 µM), for the others: at the highest dose activity change, negative = inhibition, hits mostly inhibitors. 1.6% of 230,000 active; active = well fitted inhibition curve with a large enough effect, not every such curve was filed as active; inconclusive = small, poorly fitted or top-dose-only effect, or another doubt; inactive = no such curve, though single readings can be large or run the other way;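 also: potency is read from the fitted curve at half-maximal effect; 0% = wells with enzyme and -100% = buffer wells without enzyme; nearly all actives have a fitted effect of over 50% in size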
Target sequence (B2RXH2 1-337 limits assumed): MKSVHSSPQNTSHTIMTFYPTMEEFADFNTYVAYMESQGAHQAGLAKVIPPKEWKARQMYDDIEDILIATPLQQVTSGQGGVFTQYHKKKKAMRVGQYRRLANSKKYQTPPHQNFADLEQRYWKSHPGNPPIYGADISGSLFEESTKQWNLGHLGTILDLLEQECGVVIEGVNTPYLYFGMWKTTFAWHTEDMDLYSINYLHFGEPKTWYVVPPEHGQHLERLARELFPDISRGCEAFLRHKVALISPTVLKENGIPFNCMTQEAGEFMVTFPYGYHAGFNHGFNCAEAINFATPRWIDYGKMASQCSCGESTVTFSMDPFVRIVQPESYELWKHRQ
Tau FP inhib = qHTS for Inhibitors of Tau Fibril Formation, Fluorescence Polarization | AID 1468, 2008 | K18 P301L tau heparin fibrillization, Alexa594 FP, 6 h | Microtubule-associated protein tau (Homo sapiens), P10636 | Potency, µM (top dose mostly 57.7 µM), without a hit: at the highest dose activity, negative = inhibition, hits mostly inhibitors | 0.39% of 280,000 active; also: potency is read from the fitted curve at half-maximal effect; nearly all actives have a fitted effect of over 55% in size
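FP of Alexa 594-tau after heparin (20 uM) induction. Substrate: human K18 P301L, 15 uM unlabeled, 0.24 uM labeled. Buffer 100 mM sodium acetate pH 7. 6 hr, 37 C.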
* = called active by the depositor; u = inconclusive; x = not tested or not shown; ! = not active in a repeat; [ ] = another dose, or the depositor's remark. Unless noted, calls follow the shape of the dose curve; as a rule, active = well fitted curve in the direction sought with a large enough effect; inconclusive = small, poorly fitted or top-dose-only effect, or another doubt; inactive = no such curve, though single readings can be large; an effect the other way counts as inactive or inconclusive. Unless noted, % is scaled to controls: 0 for no effect and ±100 for the full control effect.

SMILES	Tau fluor cs	FBPA coupling cs	Tau fibril ThT	Sfp inh	JMJD2E inh	Tau FP inhib
Cc1cccc(CNc2ncncc2-c2ccccc2CN(C)C)c1	x	-4	x	10%	x	x
C=CCn1c(CNC(=O)c2ccco2)nnc1SCC(=O)c1ccccc1	7%	-2	10%	45µM*	2%	-4%
Nc1ncc(S(=O)(=O)N2CCN(c3ccccc3)CC2)cn1	6%	x	5%	x	x	1%
CCC1C/C(=C\c2cccnc2)C(=O)/C(=C/c2cccnc2)C1 (stereo unspecified)	-11%	-1	10µM*	u	0%	u
CCC(C(=O)OCC(=O)Nc1cc(Cl)cc(Cl)c1)c1ccccc1 (stereo unspecified)	u	2	-6%	27%	-4%	32µM*
CSCCC(NS(=O)(=O)c1ccc2c(c1)oc(=O)n2C)C(=O)Nc1ccc(Cl)cc1 (stereo unspecified)	-9%	x	10%	x	x	-8%
CCCc1ccc(C2C3=C(CC(C)(C)CC3=O)NC3=C2C(=O)c2ccccc23)cc1 (stereo unspecified)	u	-4	u	-12%	2%	9%
C/C(CCN1CCc2nc(-c3ccccc3)c(-c3ccccc3)cc2C1)=N\O[C@@H](C)CN1CCCCc2nc(C)c(C)cc21	-1%[11.6 µM]	4	-8%[11.5 µM]	5%	x	-1%[11.6 µM]
COc1cccc(-c2cc3nc(-c4ccccc4)cc(=O)n3[nH]2)c1	x	0	x	20%	x	x
O=C1/C(=C/c2ccc(O)cc2)COc2ccccc21	x	3	x	9%	x	x
Nc1nc(=S)c2ncn([C@H]3O[C@@H](CO)[C@@H](O)[C@@H]3O)c2[nH]1	x	2	x	11µM*	-11%[25.5 µM]	x
O=C(NCc1cccc(Cl)c1)NCc1noc2ccccc12	-20%	x	-7%	x	x	-8%
COc1cccc(C2CC(=O)N(c3ccc(F)cc3)C3=C2C(=O)OC3)c1OC (stereo unspecified)	-6%	x	0%	x	x	-3%
CSC(SC)=C(C#N)C(=O)c1ccccc1	-19%	-3	20µM*	7.9µM*	-26%	14µM*
O=C(N/N=C/C(Br)=C\c1ccccc1)c1n[nH]c2c1CCC2	-20%	2	u	28µM*	u	-12%
Cc1cc(C(C)(C)C)cc(S(=O)(=O)Nc2ccc(O)c(C(=O)O)c2)c1C	-12%	13	-10%	89µM*	u	3%
C=CCSC1=C(C#N)C(c2ccccc2)CC(=O)N1 (stereo unspecified)	1%	-4	-6%	-29%	1%	-2%
CCOc1cccc(CNc2ccc(O)cc2)c1OCc1ccccc1Cl	10µM*[quencher]	1	28µM*	-13%	0%	11µM*
O=C(/C=C/c1cccc(Cl)c1)NCCc1ccccc1	2%	6	3%	20µM*	-2%	1%
COc1cc(NC(=O)Nc2cccc(-c3noc(C)n3)c2)cc(OC)c1OC	13µM*[quencher]	x	u	x	x	17%
